Measured values published in PubChem BioAssay (NCI).
This is part of a sample that, as a whole, favours compounds with a hit. Of some 83,000 tested, about 20% had one in any assay.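 Plates (96-well) were seeded with cells, treated with compound at one concentration, and incubated for 48 hours before percent growth was determined.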 Values without a mark were called inactive. Calls of active or inactive are those of the source. How the source made its calls: active means growth percent below 10; inactive means the rest.

Experiments:
Assay in all cases: NCI-60 one-dose screen, 48 h (100 = growth as untreated, 0 = no growth, -100 = all killed)
Settings in all cases: 10 µM unless noted
[1] = test system: DU-145 prostate
[2] = test system: K-562 leukemia
[3] = test system: MDA-MB-231 breast
[4] = test system: RXF 393 renal
[5] = test system: SF-268 CNS
[6] = test system: SF-295 CNS
[7] = test system: SF-539 CNS
[8] = test system: UACC-257 melanoma
[9] = test system: M14 melanoma
[10] = test system: HCT-15 colon
[11] = test system: HT29 colon
[12] = test system: SNB-75 CNS
[13] = test system: SNB-19 CNS
[14] = test system: U251 CNS
[15] = test system: PC-3 prostate
[16] = test system: UACC-62 melanoma
[17] = test system: LOX IMVI melanoma
[18] = test system: SK-MEL-28 melanoma
[19] = test system: MALME-3M melanoma
[20] = test system: SK-MEL-5 melanoma

Compound	growth [1]	growth [2]	growth [3]	growth [4] [%]	growth [5]	growth [6] [%]	growth [7]	growth [8] [%]	growth [9]	growth [10]	growth [11] [%]	growth [12]	growth [13] [%]	growth [14]	growth [15]	growth [16]	growth [17]	growth [18]	growth [19]	growth [20]
Cn1c2ccccc2c2nn(Cc3ccccc3)c(=O)nc21	113%	109%	103%	103	103%	97.4	99.7%	101	104%	94.6%	112	77%	106	106%	99.4%	108%	102%	126%	–	–
Cc1ccc(C(=O)Nc2ccccc2N)cc1	73.5%	62.5%	69.7%	84.6	69.6%	62.5	68.1%	68	77.5%	88%	79.4	82.8%	81.9	74.8%	70.9%	52.1%	89.5%	–	–	–
Cc1ccc(S(=O)(=O)N(c2ccc(Cl)cc2)c2ccc(Br)cc2C(=O)O)cc1	117%	107%	119%	100	111%	112	102%	101	117%	100%	107	97.2%	–	95.8%	96.7%	105%	–	119%	–	–
NC(=S)N/N=C1\c2ccccc2-c2c(F)c(F)c(F)c(F)c21	81.7%	9.46% (active)	–	123	85.3%	99.5	96.1%	23.1	70.2%	62.8%	52.8	95.7%	89	63.9%	80.3%	93.4%	86.6%	113%	73.6%	102%
Cc1ccc(S(=O)(=O)N2C/C(=C\c3cc(F)cc(F)c3)C(=O)/C(=C/c3cc(F)cc(F)c3)C2)cc1	-61.3% (active)	2.14% (active)	-29.7% (active)	–	-40.6% (active)	–	-39.6% (active)	–	-50.1% (active)	-31.6% (active)	–	-41.6% (active)	–	-97.9% (active)	-60.3% (active)	-91.1% (active)	-94.5% (active)	-80.1% (active)	-62.9% (active)	-59.6% (active)
O=C(Nc1ccccc1O)c1ccc(NS(=O)(=O)c2cccc3cccnc23)cc1	49.1%	23.8%	64%	69.8	44%	62.9	41.4%	26.8	41.1%	63.9%	39.9	48.5%	67.9	46.5%	59%	23.1%	–	37.6%	–	–
N#Cc1ccc(C(F)(F)F)nc1N1CCC(C(=O)Nc2ccc(Cl)cc2)CC1	86.6%	49.3%	95.7%	–	89%	65.5	100%	–	75.2%	43.9%	51.5	105%	–	65.3%	51%	84.8%	43.7%	87.2%	94.2%	–
COc1cccc(OC)c1OC(=O)c1ccccc1	119%	105%	–	109	111%	79.5	99.1%	99.5	109%	109%	107	82.5%	104	94.8%	106%	97.1%	92.7%	98.2%	106%	96%
COc1ccc(CSc2nc3cc(OC)c(OC)cc3c(=O)n2-c2ccc(Cl)cc2)cc1	109%	93%	99.9%	–	101%	–	95.9%	–	106%	98.6%	112	92.9%	–	94.2%	82%	99.4%	98%	107%	107%	95.4%
